Assay results reported in PubChem BioAssay (NCI).
Where “and” joins values, the source holds several entries; their conditions need not be identical. Equal entries are not always repeated. The panel holds about 79,000 compounds, 15% with a hit somewhere; the sample as a whole holds those more often. Some compounds were tested as several samples or in several runs, with calls that do not always agree. Calls of active or inactive are those of the source. Rule as the data show it: active = growth inhibition above about 70%; inactive = the rest.

Assay: NCI Yeast Anticancer Drug Screen. Data for the sgs1 mgt1 strain (AID 161);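 also: 0% = growth of cultures given vehicle only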
Details: S. cerevisiae sgs1 mgt1 strain, stronger effect = higher value
Experimental: Growth inhibition of yeast strains with defined genetic alterations is measured as a screen for potential anti-cancer activity. Selected strains with alterations in DNA damage repair or cell cycle control were exposed to compounds and growth inhibition was measured relative to vehicle treated controls. The strain used in this assay is sgs1 mgt1

[1] = at 5.0 µM (retest, dose inferred, filed as 0.5)
[2] = at 50.0 µM (retest, dose inferred, filed as 5.0)

Structure (SMILES)	growth inhibition [1]	growth inhibition [2]	growth inhibition (at 50.0 µM)
C=C[C@H]1CN2CC[C@H]1C[C@@H]2[C@@H](O)c1ccnc2ccccc12	-10% (inactive)	-1% (inactive)	-11.9% (inactive)
CCNc1ncc2ccccc2c1-c1ccc(N2CCN(CCCl)CC2)cc1	11% (inactive)	97% (active)	98.7% (active)
N#Cc1ccc(N=Cc2c([O-])ccc3ccccc23)cc1.[C-]#[O+].[C-]#[O+].[Ir]	2% (inactive)	2% (inactive)	61.8% (inactive)
CC(Cc1ccccc1)N(C)Cc1ccc(-c2ccccc2)o1 (configuration not stated)	14% (inactive)	94% (active)	63.6% (inactive)
Clc1ccc(-c2cc(=[N+]3CC[N+](=c4cc(-c5ccc(Cl)cc5)ss4)CC3)ss2)cc1	2% (inactive)	4% (inactive)	98.9% (active)
O=C(CCl)OCC(Cl)Cl	1% (inactive)	6% (inactive)	10.4% (inactive)
Cc1cc(C)[n+](CCOc2ccc(/C(=C(/Cl)c3ccccc3)c3ccccc3)cc2)c(C)c1	73% (active)	73% (active)	92.2% (active)
c1ccc(-c2ccccn2)nc1	8% (inactive) and -2% (inactive)	74% (active) and 75% (active)	66% (inactive) and 77.8% (active)
CC(=O)C(CN(C)C)C(c1ccccc1)c1c(O)c2ccccc2oc1=O (configuration not stated)	4% (inactive)	4% (inactive)	70.8% (active)
NC1=C(c2nc(-c3ccccc3)cs2)C(c2ccc(Br)cc2)c2c(c3ccccc3oc2=O)O1 (configuration not stated)	7% (inactive)	99% (active)	17.2% (inactive)
CSc1ccc2c(c1)c(CCN)c(C)n2Cc1ccccc1Cl	12% (inactive)	99% (active)	99.3% (active)
CS/C([S-])=N/N=C(C)C.CS/C([S-])=N/N=C(C)C.[Ni+2]	28% (inactive)	97% (active)	83.7% (active)
C[n+]1c(/C=C/c2ccc(O)c3ncccc23)[se]c2ccccc21	24% (inactive)	91% (active)	92.3% (active)
Clc1ccc2c(NCCCCN3OC3c3ccccc3)ccnc2c1 (configuration not stated)	23% (inactive)	57% (inactive)	67.5% (inactive)
